This is one part of a sample in which hits are shown more often than they occur.
miR122 inh: raises miR-122 sensor activity in Huh7 cells; Huh7 psiCHECK-miR122 Renilla luciferase sensor, 48 h; activation, % at 12.5 µM; 340,000 tested, 0.14% active;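 active means mean activation of 30% or more, with every replicate also reaching 30%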;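 further: higher luciferase signal means stronger suppression of miR-122 activity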
Large screens that a line does not name were inactive.

O=C(C1CC1)N1C[C@H]2[C@@H](c3ccccc31)[C@H](CO)N2C(=O)c1ccccc1F	miR122 inh 33.3
CN1C(=O)c2cc(NC(=O)c3cccc(F)c3)ccc2OC[C@H]2O[C@@H](CC(=O)O)CC[C@H]21	miR122 inh 53
CCNC(=O)C[C@H]1CC[C@@H]2[C@@H](COc3ccc(NC(=O)c4cccc(C(F)(F)F)c4)cc3C(=O)N2C)O1	miR122 inh 53.3
C[C@H]1CN([C@@H](C)CO)S(=O)(=O)c2ccc(Br)cc2O[C@H]1CN(C)CC1CCOCC1	none
CN1C(=O)c2cc(NC(=O)C3CC3)ccc2OC[C@H]2O[C@H](CC(=O)NCc3cccc(F)c3)CC[C@H]21	none
CO[C@H]1CN(C)C(=O)c2cc(NC(=O)c3ccc(F)cc3)ccc2OC[C@H](C)N(C)C[C@@H]1C	none
COc1ccc(-c2cnc3c(c2)C(=O)N([C@@H](C)CO)C[C@H](C)[C@H](CN(C)Cc2ccccn2)O3)cc1	none
COC(=O)C[C@H]1CC[C@H]2[C@H](COc3ccc(NS(=O)(=O)c4ccc(F)cc4)cc3C(=O)N2C)O1	miR122 inh 37
C[C@@H]1CN([C@@H](C)CO)C(=O)c2cc(C#CC(C)(C)O)cnc2O[C@H]1CN(C)C(=O)C1CC1	none
C[C@@H]1CN([C@@H](C)CO)C(=O)c2cc(C#CC3(O)CCCC3)cnc2O[C@H]1CN(C)C(=O)Cc1ccccc1	none
CCNC(=O)Nc1ccc2c(c1)C(=O)N(C)[C@H]1CC[C@H](CC(=O)NCCN3CCCC3)O[C@@H]1CO2	miR122 inh 36.7
C[C@@H]1CN([C@@H](C)CO)S(=O)(=O)c2ccc(C#Cc3cccnc3)cc2O[C@@H]1CN(C)C(=O)C1CC1	none
C[C@@H]1CCCCO[C@@H](CN(C)Cc2ccc3c(c2)OCO3)[C@H](C)CN([C@H](C)CO)C(=O)c2cc(NC(=O)Nc3ccc(C(F)(F)F)cc3)ccc2O1	miR122 inh 34
C[C@H]1CN([C@@H](C)CO)S(=O)(=O)c2ccc(-c3ccc(C(=O)N(C)C)cc3)cc2O[C@H]1CN(C)C(=O)C1CCOCC1	none
C[C@H]1CN([C@@H](C)CO)C(=O)c2cc(-c3cccc(F)c3)cnc2O[C@@H]1CN(C)C(=O)c1cccc(F)c1	none
C[C@H](CO)N1C[C@H](C)[C@H](CN(C)S(C)(=O)=O)Oc2cc(-c3ccccc3F)ccc2S1(=O)=O	none
C[C@@H]1CN([C@H](C)CO)C(=O)c2cc(C#Cc3cccc(F)c3)cnc2O[C@H]1CN(C)CC1CCOCC1	none
Cc1ccc(C(=O)C2=C(O)C(=O)N(CCCN3CCOCC3)C23C(=O)N(C)c2ccccc23)o1 (stereo not drawn)	miR122 inh 31.8
C/C=C/c1cnc2c(c1)C(=O)N([C@H](C)CO)C[C@H](C)[C@@H](CN(C)C(=O)c1cccnc1)O2	none
CCOC(=O)C1CCN(C(c2cccnc2)c2c(NC(=O)c3ccco3)sc(C)c2C)CC1 (stereo not drawn)	miR122 inh 39.1
C[C@H]1CN([C@@H](C)CO)C(=O)c2cc(Br)cnc2O[C@@H]1CN(C)Cc1cccc(F)c1	none
C[C@H](CO)N1C[C@H](C)[C@H](CN(C)CC2CCCCC2)Oc2c(NC(=O)C3CCOCC3)cccc2C1=O	none
C[C@@H]1CN([C@H](C)CO)S(=O)(=O)c2ccc(-c3ccccc3)cc2O[C@H]1CN(C)S(=O)(=O)c1ccccc1F	none
CCCNC(=O)N(C)C[C@H]1Oc2ncc(/C=C/c3ccccc3)cc2C(=O)N([C@@H](C)CO)C[C@@H]1C	none
C[C@H](CO)N1C[C@H](C)[C@H](CN(C)C(=O)c2ccccc2F)Oc2ncc(-c3ccncc3)cc2C1=O	none
COc1ccc(NS(=O)(=O)c2cc(C)ccc2C)cc1	none
CC(C)C(=O)Nc1ccc2c(c1)C(=O)N(C)[C@H]1CC[C@H](CC(=O)NCc3cccc(F)c3)O[C@@H]1CO2	none
O=C1NC(=O)/C(=C\c2ccccc2OCc2ccc([N+](=O)[O-])cc2)N1	miR122 inh 37.2
C[C@@H]1CN([C@H](C)CO)C(=O)c2cccc(NC(=O)Nc3ccccc3)c2O[C@H]1CN(C)Cc1ccc(C(F)(F)F)cc1	none
C[C@H](CO)N1C[C@H](C)[C@H](CN(C)C(=O)C2CCCCC2)Oc2ncc(-c3cccc(C#N)c3)cc2C1=O	none
CCC(=O)Nc1ccc2c(c1)OC[C@@H](C)N(C(=O)c1ccncc1)C[C@@H](C)[C@H](OC)CN(C)C2=O	none
CCOC(=O)c1ccc(NC(=O)c2ccc(CN3CCOCC3)cc2)cc1	miR122 inh 37.6
COc1ccc(C(=O)N2C[C@@H]3[C@H](c4ccccc42)[C@H](CO)N3Cc2ccccc2Cl)cc1	none
C[C@H](CO)N1C[C@H](C)[C@@H](CN(C)C(=O)Nc2ccc(F)cc2)Oc2c(NS(=O)(=O)c3ccccc3)cccc2C1=O	none
COc1ccccc1-c1ccc2c(c1)O[C@H](CN(C)S(=O)(=O)c1ccc(C)cc1)[C@H](C)CN([C@H](C)CO)S2(=O)=O	none
C/C=C/c1ccc2c(c1)O[C@@H](CN(C)C(=O)c1ccc3c(c1)OCO3)[C@H](C)CN([C@@H](C)CO)S2(=O)=O	none
COCC(=O)N(C)C[C@H]1Oc2cc(-c3ccccc3)ccc2S(=O)(=O)N([C@H](C)CO)C[C@@H]1C	none
COc1cccc(NC(=O)N(C)C[C@@H]2Oc3cc(-c4cccc(C(=O)N(C)C)c4)ccc3S(=O)(=O)N([C@H](C)CO)C[C@H]2C)c1	none
COCC(=O)N(C)C[C@H]1Oc2cc(C#CC3CC3)ccc2S(=O)(=O)N([C@H](C)CO)C[C@@H]1C	none
CCS(=O)(=O)Nc1ccc2c(c1)C(=O)N(C)C[C@H](OC)[C@H](C)CN[C@H](C)CO2	none
COCCNC(=O)C[C@@H]1CC[C@H]2[C@H](COc3ccc(NC(=O)Cc4ccccc4)cc3C(=O)N2C)O1	none
C[C@@H]1CN([C@H](C)CO)C(=O)c2cc(C3=CCCC3)cnc2O[C@@H]1CN(C)C(=O)C1CCCCC1	none
CO[C@H]1CN(C)C(=O)c2cc(NS(=O)(=O)CC(F)(F)F)ccc2OC[C@H](C)N(C)C[C@H]1C	none
C[C@@H]1CN([C@H](C)CO)S(=O)(=O)c2ccc(C3=CCCCC3)cc2O[C@@H]1CN(C)C(=O)CC1CC1	none
C[C@@H]1CN([C@H](C)CO)S(=O)(=O)c2ccc(-c3cccc(C(=O)N(C)C)c3)cc2O[C@H]1CN(C)C(=O)Nc1ccccc1	none
CCN1CCN(Cc2ccc(NC(=O)c3ccc(C)c(NC(=O)c4c[nH]c5cc(C(F)(F)F)ccc5c4=O)c3)cc2C(F)(F)F)CC1	miR122 inh 33
C[C@H]1CN([C@@H](C)CO)C(=O)c2cc(-c3cncnc3)cnc2O[C@@H]1CN(C)Cc1ccccc1	none
Cc1ccccc1-c1ccc2c(c1)O[C@H](CN(C)C(=O)Nc1ccccc1)[C@@H](C)CN([C@H](C)CO)S2(=O)=O	none
Cn1ncc2c(O/N=C(\N)c3ccc(C(F)(F)F)cc3)ncnc21	miR122 inh 33
COCC#Cc1cnc2c(c1)C(=O)N([C@@H](C)CO)C[C@@H](C)[C@@H](CN(C)C(=O)C1CCOCC1)O2	none
COCC(=O)N(C)C[C@H]1Oc2cc(C#CC3CC3)ccc2S(=O)(=O)N([C@H](C)CO)C[C@H]1C	none
C[C@H]1CN([C@@H](C)CO)S(=O)(=O)c2ccc(-c3ccc(C(=O)N(C)C)cc3)cc2O[C@H]1CN(C)C	none
CC(=O)N(C)C[C@H]1Oc2cc(C#CC3(O)CCCC3)ccc2S(=O)(=O)N([C@H](C)CO)C[C@H]1C	none
C[C@H](CO)N1C[C@H](C)[C@H](CN(C)Cc2ccccn2)Oc2ncc(Br)cc2C1=O	none
COc1cccc(-c2cnc3c(c2)C(=O)N([C@H](C)CO)C[C@@H](C)[C@@H](CN(C)Cc2cccnc2)O3)c1	none
Cc1ccc(S(=O)(=O)N(C)C[C@H]2Oc3ccc(NC(=O)Nc4ccc(C(F)(F)F)cc4)cc3C(=O)N([C@H](C)CO)C[C@H]2C)cc1	none

Bioassay records: PubChem, Broad Institute
